Experimental data: PubChem BioAssay AID493169 (National Center for Advancing Translational Sciences (NCATS), 2011)
Records with an inconclusive call do not appear. Entries that show only a call come without a potency. Activity calls are given as the source filed them. The call rests on the fitted dose curve; in most records, active means well fitted inhibition curve with a large enough effect; inconclusive means small, poorly fitted or top-dose-only effect; inactive means flat fitted curve, though single readings scatter.

Experiment: CHOP2 Reporter Counterscreen Assay for Inhibitors of Ubiquitin-specific Protease USP2a;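 further: activated enterokinase alone at 50 pM in a cell-free format rather than USP2a or CHOP2; nearly all actives have a fitted effect of over 55% in size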
Conditions: purified enterokinase, fluorogenic substrate, 485/531 nm; series mostly up to 38.3 µM
How it was run: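 Cell-free counterscreen with pre-activated enterokinase alone (50 pM final) in 20mM Tris-HCl pH 8.0, 2mM CaCl2, 2mM beta-mercaptoethanol, 0.05% CHAPS; compound preincubation 30 min RT, reporter substrate 25nM final, fluorescence read after 10 min (Ex 485/Em 531).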
Potency means the concentration at half of the fitted maximal effect.

Structure (SMILES) | Potency
COc1ccc2[nH]c(=O)c(CN(C)C(=O)C3CCCCC3)cc2c1 | inactive
Cc1cc(C(=O)CSc2nnc(Nc3ccccc3F)s2)c(C)n1CC1CCCO1 (stereo not given) | inactive
COc1cc2c(ccc3cc(OC)c(OC)c(O)c32)cc1O | 5.62 µM (active)
CC1=CC(C)(C)N(C(=O)c2ccccc2)c2ccccc21 | inactive
Cc1ccc(Nc2nc(N)nc(CN3CCN(C(=O)c4ccco4)CC3)n2)cc1Cl | inactive
CCCCOC1(c2ccccc2)NC(=S)NN=C1c1ccccc1 (stereo not given) | inactive
N#Cc1cc(Sc2ccccn2)c(Sc2ccccn2)cc1C#N | inactive
O=C1/C(=C/C=C/c2ccco2)SC(=S)N1c1ccc(O)cc1 | 2.82 µM (active)
Cc1noc(C)c1NC(=O)Nc1ccc2c(c1)C(=O)N([C@H](C)CO)C[C@H](C)[C@@H](CN(C)S(=O)(=O)c1ccccc1)O2 | inactive
Cc1ccc(C)c(S(=O)(=O)N2CCN(C(=O)/C=C/c3ccco3)CC2)c1 | 11.2 µM (active)
COCCn1nnnc1CN(CCc1ccccc1)Cc1cc2ccc(C)cc2[nH]c1=O | inactive
Cc1ccc(C(=O)C(=S)N2CCOCC2)cc1 | inactive
COc1cc2cc(CN(CCN3CCCC3)C(=O)Nc3ccc(F)cc3)c(=O)[nH]c2cc1OC | inactive
Cn1c2ccccc2c2nnc(SC3CCOC3=O)nc21 (stereo not given) | inactive
Cc1n[nH]c(C)c1S(=O)(=O)N1CCCC(C(=O)Nc2nccs2)C1 (stereo not given) | inactive
CCCn1c(NC(=O)c2ccc(Br)cc2)nc2ccccc21 | inactive
Cc1ccc(-c2ccc(CCC(=O)O)n2NC(=O)c2cccs2)cc1 | inactive
O=C(Cc1cccs1)Nc1ccc(S(=O)(=O)N2CCCCC2)cc1 | 7.94 µM (active)
CCOc1ccccc1N1C(=O)CC(Nc2ccc(N3CCOCC3)cc2)C1=O (stereo not given) | inactive
COc1ccc(NC(=O)CN(Cc2ccccc2)S(C)(=O)=O)cc1 | inactive

Structure (SMILES) | Potency
CC(=O)OCC(=O)Nc1ccc(Cl)cc1Cl | inactive
Cc1ccc(C(=O)Oc2coc(CSc3nnc(NC(=O)c4cccs4)s3)cc2=O)cc1 | 3.16 µM (active)
Cc1ccc(NC(=O)CSc2nc(O)cc(=O)n2-c2ccc(C)cc2)cc1 | inactive
COC1=CCC2([N+](=O)[O-])CN(CCO)CC1([N+](=O)[O-])C2 (stereo not given) | inactive
Nc1c(C(=O)Nc2ccc(Cl)cc2)oc2ccccc12 | inactive
CSCCC(NC(=O)c1cc(C(C)(C)C)oc1C)C(=O)O (stereo not given) | inactive
COc1cc2c(C(=O)N3CCN(c4cccc(Cl)c4)CC3)cn(CC(C)C)c(=O)c2cc1OC | inactive
COc1ccc(C(=O)N/C(=C\c2cccs2)C(=O)N2CCN(C)CC2)cc1OC | inactive
CCOC(=O)CCCNC(=O)COC(=O)c1cccc(C)c1O | inactive
CC1(C(=O)O)Sc2[nH]c(=O)sc2C2c3ccccc3OC(=O)C21 (stereo not given) | inactive
Cc1ccc(S(=O)(=O)N2[C@@H](c3ccccc3F)C(C(=O)O)=CC[C@H]2c2ccc(Cl)c(Cl)c2)cc1 | inactive
Cc1cccc(N2CCN(C(=O)CCc3nc4ccccc4[nH]3)CC2C)c1 (stereo not given) | inactive
Nc1c(C(=O)NC2CC2)sc2nc3c(c(-c4ccco4)c12)CC/C3=C/c1ccco1 | 2.24 µM (active)
Cc1ccc(N2CN=c3s/c(=C\c4cccnc4)c(=O)n3C2)cc1 | inactive
O=C(C[n+]1ccc(-c2cc(C(=O)Nc3cccc(C(F)(F)F)c3)c3ccccc3n2)cc1)c1cccc([N+](=O)[O-])c1 | inactive
CN(C)S(=O)(=O)c1cccc(NC(=S)NNC(=O)c2cc3ccccc3cc2O)c1 | inactive
Cc1nn(C)cc1CNC(=O)c1ccc(Br)o1 | inactive
Cc1ccc(S(=O)(=O)Nc2cc(C)c(O)c(S(=O)(=O)c3ccc(C)cc3)c2)cc1 | inactive
CCOC(=O)Cn1c(=O)oc2cc(S(=O)(=O)Nc3cc(Cl)ccc3OC)ccc21 | inactive
C=CC[C@@H](CC(=O)N(CCO)Cc1ccccc1)C(=O)NCCOC(=O)[C@H](CC=C)CC(=O)OC(C)(C)C | inactive
